# Laboratory results as given in the supplement of paper PMC12350171.
# Counter-ions that a name gives are not always drawn.
# System: Haemophilus parainfluenzae
# Experiment: growth AUC normalised to DMSO control (fraction of control); higher = less growth inhibition, active = hit call of the paper
# Details: 20 µM;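 active = AUC significantly below DMSO controls by Student t-fit with adjusted P under 0.01; inactive = not significantly reduced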
# Method in brief: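 After two anaerobic passages, pathogens were added at a starting OD578 of 0.01 to pre-reduced mGAM plates holding compound at 20 μM with 1% DMSO; hemin and NAD were supplemented for Haemophilus parainfluenzae. Sealed with breathable membranes, plates were read at OD578 hourly for 24 h, in three biological replicates. The trapezoidal rule, applied up to the exponential-to-stationary transition, gave the growth-curve AUC, which was normalised to DMSO controls on the same plate.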
row,Structure (SMILES),growth AUC normalised to DMSO control
1,CN(C)[C@@H]1C(=O)C(C(N)=O)=C(O)[C@@]2(O)C(=O)C3=C(O)c4c(O)cccc4[C@@](C)(O)[C@H]3C[C@@H]12 [Tetracycline hydrochloride],0.0479 (active)
2,CC(Cc1ccc(O)cc1)NCC(O)c1cc(O)cc(O)c1 (centres undefined) [Fenoterol hydrobromide],0.991 (inactive)
3,Clc1ccc(C(OCCN2CCCCC2)c2ccccc2)cc1 (centres undefined) [Cloperastine hydrochloride],0.833 (inactive)
4,CC(O)(CS(=O)(=O)c1ccc(F)cc1)C(=O)Nc1ccc(C#N)c(C(F)(F)F)c1 (centres undefined) [Bicalutamide],1.12 (inactive)
5,CCN(C(C)=O)c1cccc(-c2ccnc3c(C#N)cnn23)c1 [Zaleplon],0.975 (inactive)
6,NCCCNCCSP(=O)(O)O [Amifostine],1.02 (inactive)
7,C[C@]12COC(=O)C[C@@H]1CC[C@@H]1[C@@H]2CC[C@@]2(C)[C@H]1CC[C@]2(C)O [Oxandrolone],0.995 (inactive)
8,Oc1cc(Cl)ccc1Oc1ccc(Cl)cc1Cl [Triclosan],0.0433 (active)
9,C=CCN1CC[C@]23c4c5ccc(O)c4O[C@H]2C(=O)CC[C@@]3(O)[C@H]1C5 [Naloxone hydrochloride],1.01 (inactive)
10,CC(=O)OCC(=O)[C@H]1CC[C@H]2[C@@H]3CC[C@H]4C[C@H](O)CC[C@]4(C)[C@H]3C(=O)C[C@]12C [Alfadolone acetate],1.26 (inactive)
11,S=C(NC1CCCCC1)N1CCC(c2cnc[nH]2)CC1 [Thioperamide maleate],0.976 (inactive)
12,CN1CCN(C(=O)OC2c3nccnc3C(=O)N2c2ccc(Cl)cn2)CC1 (centres undefined) [Zopiclone],1.01 (inactive)
13,CN1C(=O)CCS(=O)(=O)C1c1ccc(Cl)cc1 (centres undefined) [Chlormezanone],1.02 (inactive)
14,CN(C)[C@@H]1C(=O)C(C(N)=O)=C(O)[C@@]2(O)C(=O)C3=C(O)c4c(O)cccc4[C@@](C)(O)[C@H]3[C@H](O)[C@@H]12 [Oxytetracycline dihydrate],0.0523 (active)
15,N[C@@H]1C[C@H]1c1ccccc1 [Tranylcypromine hydrochloride],1.04 (inactive)
16,NC(=O)C[S+]([O-])C(c1ccccc1)c1ccccc1 (centres undefined) [Modafinil],1 (inactive)
17,COc1ccc(C(=O)N2CCCC2=O)cc1 [Aniracetam],0.993 (inactive)
18,C[C@]12CCC(=O)C(O)=C1CC[C@@H]1[C@@H]2CC[C@]2(C)C(=O)CC[C@@H]12 [Formestane],1.01 (inactive)
19,CCC(=O)O[C@H]1CC[C@H]2[C@@H]3CCC4=CC(=O)CC[C@]4(C)[C@H]3CC[C@]12C [Testosterone propionate],1.06 (inactive)
20,CCNCC(O)c1cccc(O)c1 (centres undefined) [Etilefrine hydrochloride],0.987 (inactive)

row,Structure (SMILES),growth AUC normalised to DMSO control
1,CC(=O)OC1CN2CCC1CC2 (centres undefined) [Aceclidine hydrochloride],1.02 (inactive)
2,CN1[C@@H]2CC[C@H]1C[C@@H](OC1c3ccccc3CCc3ccccc31)C2 [Deptropine citrate],0.95 (inactive)
3,NC(=O)CN1CCCC1=O [Piracetam],0.975 (inactive)
4,CC(=O)[C@H]1CC[C@H]2[C@@H]3CC[C@H]4C[C@H](O)CC[C@]4(C)[C@H]3C(=O)C[C@]12C [Alfaxalone],1 (inactive)
5,"CCC1(c2ccc(N)cc2)CCC(=O)NC1=O (centres undefined) [Glutethimide, para-amino]",1.04 (inactive)
6,COc1ccc(Cc2nccc3cc(OC)c(OC)cc23)cc1OC [Papaverine hydrochloride],0.976 (inactive)
7,C[C@]12Cc3c[nH]nc3C[C@@H]1CC[C@@H]1[C@@H]2CC[C@@]2(C)[C@H]1CC[C@]2(C)O [Stanozolol],0.949 (inactive)
8,O=c1[nH]c2ccccc2n1C1CCN(CCCC(c2ccc(F)cc2)c2ccc(F)cc2)CC1 [Pimozide],0.788 (inactive)
9,"CN1CCC2(C)c3cc(O)ccc3N(C)C12 (single isomer, unassigned; (-)) [(-) Eseroline fumarate salt]",1.02 (inactive)
10,CC[C@@H](CO)NC(=O)[C@@H]1C=C2c3cccc4[nH]cc(c34)C[C@H]2N(C)C1 [Methylergometrine maleate],0.997 (inactive)
11,COc1ccc2c(c1)[C@]13CCCC[C@@H]1[C@H](C2)N(C)CC3 [Dextromethorphan hydrobromide monohydrate],1.02 (inactive)
12,O=P1(N(CCCl)CCCl)NCCCO1 (centres undefined) [Cyclophosphamide],1.04 (inactive)
13,CN1C[C@H](CNC(=O)OCc2ccccc2)C[C@@H]2c3cccc4c3c(cn4C)C[C@H]21 [Metergoline],0.925 (inactive)
14,O=[N+]([O-])O[C@H]1CO[C@H]2[C@@H]1OC[C@H]2O[N+](=O)[O-] [Isosorbide dinitrate],1.07 (inactive)
15,CCC(=O)O[C@@](Cc1ccccc1)(c1ccccc1)[C@@H](C)CN(C)C [Levopropoxyphene napsylate],1 (inactive)
16,CCCC[N+]1(C)[C@@H]2C[C@@H](OC(=O)[C@H](CO)c3ccccc3)C[C@H]1[C@@H]1O[C@@H]12 (some centres undefined) [N-Butylscopolammonium bromide],1 (inactive)
17,C[C@]12CC[C@H](O)C[C@H]1CC[C@@H]1[C@@H]2C[C@@H](O)[C@]2(C)[C@@H](C3=CC(=O)OC3)CC[C@]12O [Digoxigenin],1.01 (inactive)
18,OC(c1ccccc1)(c1ccccc1)C1CCNCC1 [Azacyclonol],0.982 (inactive)
19,CN1[C@@H]2C[C@@H](OC(=O)[C@H](CO)c3ccccc3)C[C@H]1[C@@H]1O[C@@H]12 [Scopolamine hydrochloride],1.06 (inactive)
